This is an account of results in PubChem BioAssay (NCATS).

Where “and” joins values, the source holds several entries; their conditions need not be identical. Equal values may be shown once. Records with an inconclusive call do not appear. Some structures have more than one record in an assay (separate samples or runs), and their calls can disagree. Calls of active or inactive are those of the source. The call rests on the fitted dose curve; in most records, active means well fitted curve in the direction sought with a large enough effect; inconclusive means small, poorly fitted or top-dose-only effect, or another doubt; inactive means no such curve, though single readings can be large; an effect the other way counts as inactive or inconclusive.

One test has as its system MKL-1. Nature of the test: qHTS assay to identify novel small-molecules to repurpose for Merkel cell carcinoma treatment (AID 1296009). Further: nearly all actives have a fitted effect of over 60% in size. Further: potency means the concentration at half of the fitted maximal effect. Conditions: MCC and control cell lines, CellTiter-Glo viability, 72 h; series mostly up to 46 µM. An outline of the steps: (§1)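 Dose-response viability screen; 72 hr exposure at 37 degree celsius; CellTiter-Glo added, 10 min room temperature, luminescence read; RLUs scaled between no-cell and DMSO wells.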
For orientation: Quantitative high-throughput screening tests each substance at several concentrations.

Another test concerns MKL-2. Described as above. Conditions: MCC and control cell lines, CellTiter-Glo viability, 72 h; series mostly up to 46 µM. The method, boiled down:
as §1

Another test concerns NIH3T3. Described as above. Conditions: MCC and control cell lines, CellTiter-Glo viability, 72 h; at 44.8 µM (top of the series) unless noted. The method, boiled down:
as §1
On the technique in general: In ATP-based viability assays light output follows the ATP content of the culture.

Another test concerns UISO. Described as above. Conditions: MCC and control cell lines, CellTiter-Glo viability, 72 h; series mostly up to 46 µM. The method, boiled down: as §1
The test system of the next test is WaGa. Described as above. The conditions noted are these: MCC and control cell lines, CellTiter-Glo viability, 72 h; series mostly up to 46 µM. An outline of the steps: as §1
In the next test the test system is C33A. Briefly: Primary qHTS to identify gynecologic anti-cancer compounds using libraries of approved drugs and bioactive compounds (AID 1345084). Further: nearly all actives have a fitted effect of over 55% in size. Conditions: Gynecologic cancer cell panel viability, ATPlite luminescence, 48 h; series mostly up to 57.5 µM. The method, boiled down:
(§2)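 Luminescence from the ATPlite ATP-monitoring reagent indicates viable cell number; lower signal means cytotoxicity. Cells received compound 16 h after seeding and were exposed for 48 h across five concentrations.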

For another test, the system named is CAOV3. Described as above. Conditions: Gynecologic cancer cell panel viability, ATPlite luminescence, 48 h; series mostly up to 57.5 µM. The method, boiled down:
as §2

A further test concerns CASKI. Described as above. The conditions noted are these: Gynecologic cancer cell panel viability, ATPlite luminescence, 48 h; series mostly up to 57.5 µM. The method, boiled down: as §2
In a further test the test system is Es-2. Described as above. Conditions: Gynecologic cancer cell panel viability, ATPlite luminescence, 48 h; series mostly up to 57.5 µM. An outline of the steps: as §2
The next test concerns HeLa. The description is as above. The conditions noted are these: Gynecologic cancer cell panel viability, ATPlite luminescence, 48 h; series mostly up to 57.5 µM. The method, boiled down:
as §2

The next test has as its system Hek293T. The test is described as above. The conditions noted are these: Gynecologic cancer cell panel viability, ATPlite luminescence, 48 h, control line for the selectivity index; series mostly up to 57.5 µM. The method, boiled down:
as §2

A further test deals with JEG-3. Described as above. The conditions noted are these: Gynecologic cancer cell panel viability, ATPlite luminescence, 48 h; series mostly up to 57.5 µM. An outline of the steps:
as §2

The test system of another test is OV90. The test is described as above. Conditions: Gynecologic cancer cell panel viability, ATPlite luminescence, 48 h; series mostly up to 57.5 µM. The method, boiled down: as §2
The next test deals with PA-1. Described as above. The conditions noted are these: Gynecologic cancer cell panel viability, ATPlite luminescence, 48 h; series mostly up to 57.5 µM. An outline of the steps:
as §2

The subject of a further test is SKOV3. The description is as above. Conditions: Gynecologic cancer cell panel viability, ATPlite luminescence, 48 h; series mostly up to 57.5 µM. The method, boiled down: as §2
For the next test, the system named is Tov-21-G. Described as above. The conditions noted are these: Gynecologic cancer cell panel viability, ATPlite luminescence, 48 h; series mostly up to 57.5 µM. An outline of the steps:
as §2

The subject of another test is Tov112D. The description is as above. The conditions noted are these: Gynecologic cancer cell panel viability, ATPlite luminescence, 48 h; series mostly up to 57.5 µM. An outline of the steps:
as §2

The nature of test [1]: Drug repurposing screens with cells derived from glioblastoma tumor samples (AID 1345199). Further: nearly all actives have a fitted effect of over 40% in size. Further: potency means the concentration at half of the fitted maximal effect. Conditions: GBM patient neurospheres viability, ATP luminescence, 48 h. The method, boiled down: (§3)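 Primary testing used CD133+ neurospheres from four GBM patients, seven concentrations, 48 h exposure and ATP-based viability; confirmation added three slower-growing patient lines.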
The test system of a further test is astro. Described as above. Conditions: viability, ATP luminescence, 48 h; series mostly up to 45.9 µM. An outline of the steps: as §3
[2] abbreviates: at 20 µM (top of the series), tumour line C.
Setting [3] is: at 21.2 µM (top of the series), tumour line B.
The mark [4] stands for this setting: at 21.2 µM (top of the series), tumour line D.
The mark [5] stands for this setting: at 45.9 µM (top of the series), tumour line B.
The mark [6] stands for this setting: at 45.9 µM (top of the series), tumour line D.
Setting [7] is: at 46 µM (top of the series), tumour line A.
[8] abbreviates: at 46.1 µM (top of the series), tumour line C.
On the % scale 0 is the no-effect control and ±100 the full control effect.

Consider `COc1ccc2cc([C@H](C)C(=O)O)ccc2c1`, for which the Potency result in the test with MKL-1, with MKL-2, in the test on UISO, with WaGa, in the test on C33A and with CAOV3 was “inactive” throughout. Moreover, the Potency entry with CASKI, with Es-2, with HeLa, in the test with Hek293T, in the test on JEG-3 and with OV90 was “inactive” in each case. In addition, the Potency result in the test with PA-1, in the test with SKOV3, in the test with Tov-21-G, in the test on Tov112D and in the test with astro was “inactive” each time. For the same molecule, the molecule was called inactive with NIH3T3. For the same molecule, the results for the activity, negative = cell killing in [1] (setting [2]), in [1] (setting [3]) and in test [1] (setting [4]) were -12.8% (inactive), -16.1% (inactive) and -8.68% (inactive), respectively.

For the molecule `Cc1cc(Cl)ccc1OCCCC(=O)NO`, the Potency in the test on MKL-1 was 14.8 µM (active).

As to `CC1=C(C)C(=O)C(C(CCCCCC(=O)O)c2ccccc2)=C(C)C1=O` (stereo not drawn), the Potency result in the test with MKL-1, in the test with UISO, with WaGa, in the test on C33A, in the test on CAOV3 and in the test with CASKI was “inactive” in each case. Also, the Potency result in the test on Es-2, in the test on HeLa, in the test with Hek293T, in the test with JEG-3, in the test on OV90 and in the test on PA-1 was “inactive” in each case. Besides, the Potency entry in the test on SKOV3, in the test on Tov-21-G, with Tov112D and in the test with astro was “inactive” throughout. In addition, the Potency in the test with MKL-2 was 23.7 µM (active) and inactive. Also, in the test with NIH3T3, the call was inactive. Also, the activity, negative = cell killing was -10.7% (inactive) in test [1] (setting [5]) and 17% (inactive) in [1] (setting [6]).

Take `C[C@]12CCC(=O)C=C1CC[C@@H]1[C@H]2[C@@H](O)C[C@@]2(C)[C@H]1CC[C@]2(O)C(=O)CO`: the Potency entry in the test on MKL-1, with MKL-2, with UISO, in the test on WaGa and with astro was “inactive” throughout. Moreover, the molecule was called inactive with NIH3T3. The activity, negative = cell killing was -8.77% (inactive) in [1] (setting [5]), -14.8% (inactive) in test [1] (setting [6]), -3.08% (inactive) in test [1] (setting [7]) and 14.8% (inactive) in [1] (setting [8]).

Turning to `Cc1cccc(-c2[nH]ncc2-c2ccc3ncccc3n2)n1`, the Potency result in the test with MKL-1, with MKL-2 and in the test with UISO was “inactive” each time.

Regarding `CC(C)(S)[C@@H](N)C(=O)O`, the Potency entry in the test on MKL-1, in the test on MKL-2, with UISO, with WaGa and with astro was “inactive” in each case. In addition, the call with NIH3T3 was inactive. In addition, the activity, negative = cell killing in test [1] (setting [5]) is -10.5% (inactive); in test [1] (setting [6]) it was -6.11% (inactive); in [1] (setting [7]) it was -3.65% (inactive); in test [1] (setting [8]), -16.2% (inactive).

Turning to `CCCCCCCCCCCCCCCCCCCCCCO`, the Potency result with MKL-1, in the test with MKL-2, in the test with UISO, with WaGa and in the test with astro was “inactive” each time. In addition, the molecule was classed as inactive in the test with NIH3T3. For the same molecule, the activity, negative = cell killing was -4.68% (inactive) in test [1] (setting [5]), 1.13% (inactive) in test [1] (setting [6]), -31.4% (inactive) in test [1] (setting [7]) and 4.25% (inactive) in test [1] (setting [8]).

With `Cc1c(C(=O)NN2CCCCC2)nn(-c2ccc(Cl)cc2Cl)c1-c1ccc(Cl)cc1`, the Potency result in the test on MKL-1, in the test on MKL-2, in the test on WaGa, in the test with C33A, with CAOV3 and with CASKI was “inactive” each time. The Potency entry in the test with Es-2, in the test with HeLa, in the test with JEG-3, with OV90, with PA-1 and with SKOV3 was “inactive” in each case. For the same molecule, the Potency result in the test on Tov-21-G and with Tov112D was “inactive” throughout. Further, the call with NIH3T3 was inactive. The activity, negative = cell killing in test [1] (setting [8]) is -11.3% (inactive). In addition, the Potency was 5.01 µM (active) in test [1] (tumour line A) and 35.5 µM (active) in the test on astro.

Take `Cc1ccc(S(=O)(=O)NC(=O)NN2CC3CCCC3C2)cc1` (stereo not drawn): the Potency result in the test with MKL-1, with UISO, in the test on WaGa, with C33A, in the test with CAOV3 and with CASKI was “inactive” throughout. The Potency result in the test with Es-2, in the test with HeLa, with Hek293T, in the test with JEG-3, in the test on OV90 and in the test on PA-1 was “inactive” in each case. Moreover, the Potency entry with SKOV3, in the test on Tov-21-G, with Tov112D and with astro was “inactive” each time. Further, the Potency result in the test with MKL-2 is “inactive and 26.4 µM (active)”. The values for the activity, negative = cell killing in test [1] (setting [2]), in test [1] (setting [3]) and in test [1] (setting [4]) were -7.38% (inactive), -4.46% (inactive) and -18.4% (inactive), respectively.
